# Source: the supplement of paper PMC4709259
# Where a name gives a salt, the structure may show the parent alone. ± gives the standard deviation.
# Assays:
# Jurkat [1] = assay: mean cell size (FSC-A) relative to DMSO control (fraction of control); higher = larger cells; conditions: 48 h
# Method in brief: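 Jurkat cells at 600 cells/µl were incubated for 1 h and then treated for 48h with the Enzo Screen-Well FDA Approved Drug Library v2.0 at 25µM, with DMSO at 0.9% (v/v) final. Compounds that reduced counts below 20% of controls were retested in 10-fold dilutions down to 25nM. Cell count and mean cell size, taken as forward scatter area, were measured by flow cytometry relative to solvent-only controls. Each plate carried 6-12 controls, and values are means of 3 biological replicates.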
# Jurkat [2] = assay: cell count relative to DMSO control (fraction of control); higher = more cells (less growth inhibition); conditions: 48 h
Structure (SMILES),mean cell size (Jurkat [1]),cell count (Jurkat [2])
COc1ccc2c3c1O[C@H]1C[C@@H](O)C=C[C@@]31CCN(C)C2 [Galantamine·HBr] (concentration: 25 µM),0.976 ± 0.01,0.701 ± 0.14
COc1c(C)c2c(c(O)c1C/C=C(\C)CCC(=O)O)C(=O)OC2 [Mycophenolic Acid] (concentration: 2.5 µM),1.01 ± 0.014,0.225 ± 0.05
O=C(O[C@@H]1C[C@@H]2C[C@H]3C[C@H](C1)N2CC3=O)c1c[nH]c2ccccc12 [Dolasetron] (concentration: 25 µM),0.921 ± 0.029,0.29 ± 0.053
C#C[C@]1(O)CC[C@H]2[C@@H]3CCC4=CC(=O)CC[C@@H]4[C@H]3CC[C@@]21CC [Levonorgestrel] (concentration: 25 µM),0.941 ± 0.032,0.903 ± 0.046
C#CCN[C@@H]1CCc2ccccc21 [Rasagiline Mesylate] (concentration: 25 µM),1.03 ± 0.024,1.01 ± 0.058
Nc1ccn(C[C@@H](CO)OCP(=O)(O)O)c(=O)n1 [Cidofovir] (concentration: 25 µM),1.13 ± 0.057,0.593 ± 0.094
Cc1cn([C@H]2C[C@H](N=[N+]=[N-])[C@@H](CO)O2)c(=O)[nH]c1=O [Zidovudine (3'-Azido-3'-Deoxythymidine)] (concentration: 25 µM),1.03 ± 0.025,0.714 ± 0.027
CO/N=C(\C(=O)N[C@@H]1C(=O)N2C(C(=O)O)=C(COC(C)=O)CS[C@H]12)c1csc(N)n1 [Cefotaxime Acid] (concentration: 25 µM),0.944 ± 0.025,0.957 ± 0.025
COc1cccc2c1C(=O)c1c(O)c3c(c(O)c1C2=O)C[C@@](O)(C(=O)CO)C[C@@H]3O[C@H]1C[C@H](N)[C@H](O)[C@H](C)O1 [Doxorubicin·HCl] (concentration: 250 nM),1.47 ± 0.048,0.234 ± 0.035
CCCCS(=O)(=O)N[C@@H](Cc1ccc(OCCCCC2CCNCC2)cc1)C(=O)O [Tirofiban·HCl] (concentration: 25 µM),0.937 ± 0.023,1.01 ± 0.08
CC(C)CN(C[C@@H](O)[C@H](Cc1ccccc1)NC(=O)O[C@H]1CO[C@H]2OCC[C@H]21)S(=O)(=O)c1ccc(N)cc1 [Darunavir] (concentration: 25 µM),1.01 ± 0.037,0.62 ± 0.062
CNC(=O)c1cc(Oc2ccc(NC(=O)Nc3ccc(Cl)c(C(F)(F)F)c3)cc2)ccn1 [Sorafenib Tosylate] (concentration: 2.5 µM),0.919 ± 0.022,0.999 ± 0.032
Cc1ccccc1C(OCCN(C)C)c1ccccc1 (configuration not stated) [Orphenadrine Citrate] (concentration: 25 µM),0.975 ± 0.056,0.742 ± 0.13
Nc1nc2[nH]cnc2c(=S)[nH]1 [Thioguanine (6-Thioguanine)] (concentration: 25 µM),0.935 ± 0.045,1.09 ± 0.061
C#C[C@]1(O)CC[C@H]2[C@@H]3CCC4=CCCC[C@@H]4[C@H]3C(=C)C[C@@]21CC [Desogestrel] (concentration: 25 µM),0.943 ± 0.018,1.03 ± 0.027
NCCCCCC(=O)O [Aminocaproic Acid] (concentration: 25 µM),0.976 ± 0.05,0.853 ± 0.1
CN1C(=O)OC(C)(C)C1=O [Trimethadione] (concentration: 25 µM),1.07 ± 0.016,1.02 ± 0.025
CN(C)CCc1c[nH]c2ccc(Cn3cncn3)cc12 [Rizatriptan Benzoate] (concentration: 25 µM),1.02 ± 0.039,0.844 ± 0.01
CCCCCCCN(CC)CCCC(O)c1ccc(NS(C)(=O)=O)cc1 (configuration not stated) [Ibutilide Fumarate] (concentration: 25 µM),0.936 ± 0.027,0.903 ± 0.047
CC(C)c1ccc2oc3nc(N)c(C(=O)O)cc3c(=O)c2c1 [Amlexanox] (concentration: 25 µM),0.923 ± 0.018,0.469 ± 0.12
COc1ccccc1OCC(O)CN1CCN(CC(=O)Nc2c(C)cccc2C)CC1 (configuration not stated) [Ranolazine·2HCl] (concentration: 25 µM),0.987 ± 0.031,0.979 ± 0.084
Cc1cn[nH]c1 [Fomepizole] (concentration: 25 µM),0.99 ± 0.036,0.868 ± 0.17
COC(=O)[C@H]1[C@H]2C[C@@H]3c4[nH]c5cc(OC)ccc5c4CCN3C[C@H]2C[C@@H](OC(=O)c2cc(OC)c(OC)c(OC)c2)[C@@H]1OC [Reserpine] (concentration: 25 µM),0.988 ± 0.025,0.616 ± 0.098
CC(CCc1ccccc1)NCC(O)c1ccc(O)c(C(N)=O)c1 (configuration not stated) [Labetalol·HCl] (concentration: 25 µM),0.928 ± 0.049,0.821 ± 0.1
Brc1c(NC2=NCCN2)ccc2nccnc12 [Brimonidine] (concentration: 25 µM),0.954 ± 0.027,0.9 ± 0.091
CO/N=C(\C(=O)N[C@@H]1C(=O)N2C(C(=O)OCOC(=O)C(C)(C)C)=C(/C=C\c3scnc3C)CS[C@H]12)c1csc(N)n1 [Cefditoren Pivoxil] (concentration: 25 µM),0.9999 ± 0.0094,0.77 ± 0.14

Structure (SMILES),mean cell size (Jurkat [1]),cell count (Jurkat [2])
CN1C2CCCC1CC(NC(=O)c1nn(C)c3ccccc13)C2 (configuration not stated) [Granisetron·HCl] (concentration: 25 µM),0.9687 ± 0.004,0.899 ± 0.037
COc1ccc2cc(CCC(C)=O)ccc2c1 [Nabumetone] (concentration: 25 µM),0.938 ± 0.032,0.888 ± 0.058
COCCCOc1ccnc(C[S+]([O-])c2nc3ccccc3[nH]2)c1C (configuration not stated) [Rabeprazole·Na] (concentration: 25 µM),0.923 ± 0.02,0.523 ± 0.06
CN1CCC[C@H]1c1cccnc1 [Nicotine] (concentration: 25 µM),0.936 ± 0.045,0.561 ± 0.18
CN(C)/N=N/c1[nH]cnc1C(N)=O [Dacarbazine] (concentration: 25 µM),0.981 ± 0.048,0.836 ± 0.093
CCCNC(C)C(=O)Nc1c(C)csc1C(=O)OC (configuration not stated) [Articaine·HCl] (concentration: 25 µM),0.96 ± 0.028,0.738 ± 0.059
CCC(C)n1ncn(-c2ccc(N3CCN(c4ccc(OCC5COC(Cn6cncn6)(c6ccc(Cl)cc6Cl)O5)cc4)CC3)cc2)c1=O (configuration not stated) [Itraconazole] (concentration: 25 µM),1.11 ± 0.071,0.323 ± 0.026
COC(=O)C1=C(C)NC(C)=C(C(=O)OCC(C)C)C1c1ccccc1[N+](=O)[O-] (configuration not stated) [Nisoldipine] (concentration: 25 µM),1.09 ± 0.047,0.342 ± 0.015
CC[C@H]1OC(=O)[C@H](C)[C@@H](O[C@H]2C[C@@](C)(OC)[C@@H](O)[C@H](C)O2)[C@H](C)[C@@H](O[C@@H]2O[C@H](C)C[C@H](N(C)C)[C@H]2O)[C@](C)(OC)C[C@@H](C)C(=O)[C@H](C)[C@@H](O)[C@]1(C)O [Clarithromycin] (concentration: 25 µM),0.977 ± 0.057,1.05 ± 0.078
Nc1ccc(O)c(C(=O)O)c1 [Mesalamine (5-Aminosalicylic Acid)] (concentration: 25 µM),0.912 ± 0.019,1 ± 0.046
NC(=O)c1cnccn1 [Pyrazinamide] (concentration: 25 µM),1 ± 0.031,0.808 ± 0.066
CC[C@H]1OC(=O)[C@H](C)[C@@H](O[C@H]2C[C@@](C)(OC)[C@@H](O)[C@H](C)O2)[C@H](C)[C@@H](O[C@@H]2O[C@H](C)C[C@H](N(C)C)[C@H]2O)[C@](C)(O)C[C@@H](C)CN(C)[C@H](C)[C@@H](O)[C@]1(C)O [Azithromycin] (concentration: 25 µM),0.948 ± 0.027,0.628 ± 0.078
CC(=O)OCC(=O)[C@@]1(O)CC[C@H]2[C@@H]3CCC4=CC(=O)CC[C@]4(C)[C@H]3C(=O)C[C@@]21C [Cortisone Acetate] (concentration: 25 µM),1.01 ± 0.028,0.823 ± 0.082
Nc1nc(/C(=C/CC(=O)O)C(=O)N[C@@H]2C(=O)N3C(C(=O)O)=CCS[C@H]23)cs1 [Ceftibuten] (concentration: 25 µM),0.925 ± 0.016,1.11 ± 0.031
C#C[C@]1(O)CC[C@H]2[C@@H]3CCC4=CC(=O)CC[C@@H]4[C@H]3C(=C)C[C@@]21CC [Etonogestrel] (concentration: 25 µM),0.997 ± 0.025,0.557 ± 0.013
NCC(=O)CCC(=O)O [Aminolevulinic Acid·HCl] (concentration: 25 µM),0.911 ± 0.013,0.638 ± 0.08
Cc1[nH]c(=O)c(C#N)cc1-c1ccncc1 [Milrinone] (concentration: 25 µM),0.919 ± 0.051,0.361 ± 0.085
O=C(O)CCc1nc(-c2ccccc2)c(-c2ccccc2)o1 [Oxaprozin] (concentration: 2.5 µM),0.966 ± 0.014,1.03 ± 0.013
CCOc1ccc2ccccc2c1C(=O)N[C@@H]1C(=O)N2[C@@H]1SC(C)(C)[C@@H]2C(=O)O [Nafcillin·Na] (concentration: 25 µM),0.954 ± 0.025,0.569 ± 0.13
CCOC(=O)[C@H](CCc1ccccc1)N[C@@H](C)C(=O)N1Cc2ccccc2C[C@H]1C(=O)O [Quinapril·HCl] (concentration: 25 µM),0.998 ± 0.022,1.01 ± 0.11
Cc1nc(-c2ccc(OCC(C)C)c(C#N)c2)sc1C(=O)O [Febuxostat] (concentration: 25 µM),1 ± 0.024,0.592 ± 0.028
O=P(O)(O)C(Sc1ccc(Cl)cc1)P(=O)(O)O [Tiludronate Disodium] (concentration: 25 µM),0.961 ± 0.06,0.663 ± 0.15
C[C@H]1COc2c(N3CCN(C)CC3)c(F)cc3c(=O)c(C(=O)O)cn1c23 [Levofloxacin·HCl] (concentration: 25 µM),0.936 ± 0.022,0.904 ± 0.066
N[C@@H](C(=O)N[C@@H]1C(=O)N2C(C(=O)O)=C(Cl)CS[C@H]12)c1ccccc1 [Cefaclor] (concentration: 25 µM),0.916 ± 0.015,1.03 ± 0.097
OC(CCN1CCCCC1)(c1ccccc1)C1CC2C=CC1C2 (configuration not stated) [Biperiden·HCl] (concentration: 25 µM),0.951 ± 0.055,0.654 ± 0.12
